# Measurements from the OligoGym collection.
# Target: CLN5
# Assay: pooled miR-30 sensor sort-seq; sequence = guide strand
# Conditions: shRNA
# Further: reference of the scale not given here.
row,Sequence,sensor-assay potency score (higher = more potent)
1,TTTCTATGTTCTTGAACTCTGC,-0.7
2,TTCATTGTCCTGTTTCACCCAC,0.245
3,TAATATGCAGCAATTCTGCTGA,0.18
4,TTTGGTTGAACATGTTTCCTGA,0.362
5,TATAGTTGCTACTTGAACTAAT,-0.263
6,TAGTTGGTTTCTATGTTCTTGA,-0.69
7,TTGCCAGTTAATGTACTTCTGA,-0.714
8,TAGGTAAAAACCAATATTCAAA,-1.15
9,TGTTTGTGCACAATCACTGCAT,0.594
